Screens: PubChem, National Center for Advancing Translational Sciences (NCATS)
LmPK inh: inhibitors of Leishmania mexicana pyruvate kinase | Q27686 | hit rate 0.37% among 290,000 | Potency, µM (series often up to 57.5 µM), inactives show at the top dose activity change, negative = inhibition, usual class: inhibitors | purified LmPK, Kinase-Glo ATP luminescence, 1 h; also: % is scaled to controls: 0 for no effect and ±100 for the full control effect
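ATP generated from ADP (0.1 mM) and PEP (0.5 mM) by 0.1 nM LmPK over 1 h at room temperature (pH 7.2 imidazole buffer) was detected by coupled luciferase luminescence. Values were normalized to uninhibited and no-enzyme wells.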
Giardia FBPA inh-1: blocks Giardia fructose-bisphosphate aldolase activity. A8B2U2. Potency, µM (top dose mostly 59.6 µM), inactives show at the highest dose activity, negative = inhibition, usual class: inhibitors. purified Giardia FBPA. hit rate 0.71% among 290,000; also: % is scaled to controls: 0 for no effect and ±100 for the full control effect; nearly all actives have a fitted effect of over 55% in size
Target sequence (A8B2U2 whole entry, looked up): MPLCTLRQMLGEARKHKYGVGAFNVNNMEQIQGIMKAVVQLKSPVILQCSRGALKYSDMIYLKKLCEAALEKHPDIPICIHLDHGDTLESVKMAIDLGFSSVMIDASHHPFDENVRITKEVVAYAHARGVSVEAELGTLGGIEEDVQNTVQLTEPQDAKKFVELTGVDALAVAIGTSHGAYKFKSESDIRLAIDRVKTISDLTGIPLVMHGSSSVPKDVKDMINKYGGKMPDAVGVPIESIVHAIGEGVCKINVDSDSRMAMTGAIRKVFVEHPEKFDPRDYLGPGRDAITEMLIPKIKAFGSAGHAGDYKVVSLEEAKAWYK
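Giardia FBPA (40 nM reagent) was preincubated 10 min at RT with compound (up to 57.5 uM final), then substrate plus GAPDH/TPI/NAD/arsenate coupling system with diaphorase/resazurin was added; resorufin fluorescence (525/598 nm) was read after 20 min.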
Tb PYK inh: blocks Trypanosoma brucei pyruvate kinase; Q57TT1; TbPYK enzyme, Kinase-Glo Plus ATP luminescence, 45 min; Potency, µM (series often up to 76.8 µM), inactives show top-dose activity, negative = inhibition, usual class: inhibitors; hit rate 0.12% among 410,000; AID 624173; also: % is scaled to controls: 0 for no effect and ±100 for the full control effect; nearly all actives have a fitted effect of over 50% in size
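ADP (130 uM final) triggers the TbPYK reaction after compound addition; incubation is 45 min at room temperature. Kinase-Glo Plus is then added and luminescence imaged. Normalized data are fitted to concentration-effect curves.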
AMA1-RON2 inh: AMA1-RON2 (P. falciparum) interaction inhibition; AlphaScreen AMA1-biotinylated RON2 peptide binding; Potency, µM (top dose mostly 58.2 µM), for inactives: top-dose activity change, negative = inhibition, hits mostly inhibitors; hit rate 0.2% among 360,000; AID 720542;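 also: 0% = vehicle wells and -100% = peptide control; nearly all actives have a fitted effect of over 45% in size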
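AMA1 (3D7) with his tag at 25 nM final met compounds first, then biotinylated RON2 peptide at 25 nM; detection used donor plus acceptor beads, 10 µg/mL apiece, read by AlphaScreen after 30 min at room temperature.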
NS1 inh: blocks influenza NS1 protein function; Potency, µM (top dose mostly 46.1 µM), inactives show top-dose activity, positive = more growth; hit rate 0.4% among 270,000; AID 2326; calls by dose curve; also: actives are rising curves; nearly all actives have a fitted effect of over 50% in size
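Read-out: OD600 growth recovery of NS1-expressing budding yeast. Cells grown overnight at 30C in -URA glucose medium, washed, resuspended and diluted 1:100 in 2% galactose assay medium, pH 6.0. Same strain lacking NS1 served as positive control.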
Giardia growth: Giardia lamblia growth inhibition; AID 2785; Potency, µM (titrated, usually from 57.5 µM), without a hit: at the top dose activity change, negative = inhibition, actives largely listed as inhibitors; shares compounds with Giardia FBPA inh-1; Giardia lamblia trophozoite growth inhibition; hit rate 5% among 1,500;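 also: trophozoites exposed to compound for 48 h at 37 °C; % is scaled to controls: 0 for no effect and ±100 for the full control effect; nearly all actives have a fitted effect of over 70% in size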
Mammalian tox: toxic to mammalian cells in Giardia aldolase counter-screen. mammalian cell viability counter-screen, qHTS. hit rate 4% among 1,500. shares compounds with Giardia FBPA inh-1. Potency, µM (titrated, usually from 57.5 µM), without a hit: at the highest dose viability change, negative = toxicity, actives largely listed as inhibitors;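 also: Chinese hamster ovary cells used as mammalian cytotoxicity surrogate; viability measured as cellular ATP by luminescence; compound exposure lasted 48 h before reading; % is scaled to controls: 0 for no effect and ±100 for the full control effect; nearly all actives have a fitted effect of over 60% in size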
Giardia FBPA inh-2: confirmation of Giardia fructose-bisphosphate aldolase inhibitors; shares compounds with Giardia FBPA inh-1; purified Giardia aldolase enzyme activity, qHTS; Potency, µM (series often up to 57.5 µM), for inactives: top-dose activity change, negative = inhibition, most hits filed as inhibitors; hit rate 5% among 1,500; AID 2787; also: % is scaled to controls: 0 for no effect and ±100 for the full control effect; nearly all actives have a fitted effect of over 45% in size
Rabbit FBPA inh: selectivity test for Giardia aldolase inhibitors: rabbit aldolase; shares compounds with Giardia FBPA inh-1; Rabbit muscle FBPA enzyme inhibition, selectivity counter-screen; Potency, µM (titrated, usually from 57.5 µM), for the others: top-dose activity, negative = inhibition, hits mostly inhibitors; hit rate 4% among 1,500; also: % is scaled to controls: 0 for no effect and ±100 for the full control effect; nearly all actives have a fitted effect of over 60% in size
GAPDH coupling: GAPDH inhibition flagged for Giardia aldolase hits. Potency, µM (series often up to 57.5 µM), for inactives: at the top dose activity change, negative = inhibition, most hits filed as inhibitors. hit rate 6% among 1,500. AID 2795. shares compounds with Giardia FBPA inh-1. GAPDH coupling enzyme counterscreen, biochemical, qHTS; also: % is scaled to controls: 0 for no effect and ±100 for the full control effect; nearly all actives have a fitted effect of over 55% in size
Numbers without * were called inactive; u = inconclusive; x = no result given; [ ] = dose if it differs, or a comment. Only some compounds are listed: those with a hit (about 1.2% of all), similar ones and a draw of the others. Unless noted, calls follow the shape of the dose curve; as a rule, active = well fitted curve in the direction sought with a large enough effect; inconclusive = small, poorly fitted or top-dose-only effect, or another doubt; inactive = no such curve, though single readings can be large; an effect the other way counts as inactive or inconclusive. Potency is read from the fitted curve at half-maximal effect.

SMILES | LmPK inh | Giardia FBPA inh-1 | Tb PYK inh | AMA1-RON2 inh | NS1 inh | Giardia growth | Mammalian tox | Giardia FBPA inh-2 | Rabbit FBPA inh | GAPDH coupling
CCN1CCN(CC(=O)N/N=C/c2cc(Br)cs2)CC1 | -0.5% | 17.8µM* | 19.6% | -16.6% | 2.3% | 14.8% | 21.5% | 2.4% | 4.8% | 10.5%
COC(=O)c1sc(NC(=S)NC(=O)c2cccc(Br)c2)nc1C | -6.2% | 11.2µM* | 1.2% | 18.7% | 4.1% | 53.3% | -0.9% | 8.4% | 5.4% | 18.7%
N#Cc1c(N)sc(=S)c2c1CCN(Cc1ccccc1)C2 | 1.2% | 1.26µM* | x | x | -13.0% | 15.3%[38.3 µM] | -8.0% | 31.6µM* | u | 31.6µM*
CC(=O)N1CCN(C(=S)NC(=O)c2ccc(S(=O)(=O)N3CCOCC3)cc2)CC1 | 7.5% | 14.1µM* | -9.8% | 14.6% | u | -7.2%[10.4 µM] | 2.7% | 8.6% | 10.9% | 4.8%
O=C(NC(=S)N(CCO)Cc1ccccc1)c1ccc(S(=O)(=O)N2CCCC2)cc1 | 4.3% | 8.89µM* | -1.1% | 55.4% | x | -0.2%[10.4 µM] | 6.6% | 4.3% | 7.9% | 10.3%
COc1ccccc1OCc1nc2ccccc2[nH]1 | -16.5% | -12.9% | 6.2% | 7.1% | -14.1% | x | x | x | x | x
C=CS(=O)(=O)O | x | x | -6.7% | x | x | x | x | x | x | x
CCCCCCNC(=O)N[C@H](Cc1ccc(O)cc1)C(=O)NCCC[C@H]1CN2C(=NC[C@H]2CCC)N1CC1CCC1 | -9.2% | 15.8µM* | x | x | -51.3% | -18.0% | 5.4% | -1.4% | -1.6% | 3.8%
S=c1[nH]nc(-c2ccccn2)n1/N=C/c1c(Cl)cccc1Cl | 16.4% | 6.29µM* | -40.6% | -18.6% | 2.4% | -9.2%[38.3 µM] | 6.1% | -5.1% | -8.5% | -2.5%
O=c1c(O)c(-c2ccc(O)cc2)oc2ccc(O)cc12 | x | 8.3% | x | x | x | x | x | x | x | x
Cc1ccccc1/C=N/n1c(-c2ccccn2)n[nH]c1=S | 10.6% | 3.97µM* | u | 5.0% | 4.4% | 3.8%[38.3 µM] | -8.4% | -14.7% | -17.2% | -17.1%
C=C/C(C)=C/[C@@]1(C)SC(=O)C(C)=C1O | x | 4.2% | x | x | -13.9% | x | x | x | x | x
Brc1ccc(OCc2nc3ccccc3[nH]2)cc1 | -1.6% | -27.9% | 0.0% | 4.3% | -4.6% | x | x | x | x | x
CN(C)Cc1ccccc1-c1cncnc1NCc1cccnc1 | x | -14.4% | x | x | x | x | x | x | x | x
CCN(CC)S(=O)(=O)c1ccc2c(c1)N(CC(=O)Nc1cccc(C(C)=O)c1)C(=O)CO2 | x | x | -10.2% | x | x | x | x | x | x | x
Cc1nccn1CC(=O)N/N=C/c1cc(Br)cs1 | -2.4% | 1.0% | -1.0% | 2.5% | 1.2% | x | x | x | x | x
Cc1ccc(/C=N/n2c(-c3ccccn3)n[nH]c2=S)o1 | 9.2% | 11.2µM* | u | u | 0.9% | -5.5% | 6.3% | -6.0% | 0.9% | 2.3%
Cc1ccc(C)c(NC(=O)NCc2ccc(Cl)cc2)c1 | x | x | x | x | -1.0% | x | x | x | x | x
COc1ccccc1OCC#CCN1CCCC(C)C1 (stereo unspecified) | -1.2% | u | -8.6% | -7.8% | 10.5% | x | x | x | x | x
